The supplement of paper PMC10849652
Targets with a hit are over-represented here; the source holds about 7,900 in all. About 0.6% of all pairs of compound and target were hits. A number with no mark means an inactive call.

Assays:
Experiment in all cases: log2 fold change, soluble protein after heating vs DMSO (PISA); higher = thermal stabilisation; K562 cells, 10 uM, 30 min; active = over 0.2 and 3.5 SD of the protein, either way, in both replicates (recomputed)
[1] = compound: NC(=O)Nc1cc(-c2cccc(F)c2)sc1C(=O)N[C@H]1CCCNC1
Outline: (§1)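 K562 cells at 2×10^6 cells/mL were given 10 μM compound for 30 min. Aliquots then went through 3 min of heating across 48°C-58°C, were pooled, and were extracted in PBS with 0.5% NP-40 at 4°C, and the supernatant after 21,000xg for 90 min was quantified by TMTpro 16plex LC-MS/MS with channel sums equalised. Thermal stability relative to control samples, from duplicates, is given as log2 fold change.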

[2] = compound: NC(=O)c1cnc(N[C@@H]2CCCC[C@@H]2N)nc1Nc1cccc(-n2nccn2)c1
Outline: as §1

[3] = compound: NCC(=O)Nc1ccc(-n2nc(C(F)(F)F)cc2-c2ccc3c(ccc4ccccc43)c2)cc1
Outline: as §1

entinostat = compound: Nc1ccccc1NC(=O)c1ccc(CNC(=O)OCc2cccnc2)cc1 [entinostat]
Outline: as §1

vorinostat = compound: O=C(CCCCCCC(=O)Nc1ccccc1)NO [vorinostat]
Outline: as §1

citarinostat = compound: O=C(CCCCCCNC(=O)c1cnc(N(c2ccccc2)c2ccccc2Cl)nc1)NO [citarinostat]
Outline: as §1

silmitasertib = compound: O=C(O)c1ccc2c(c1)nc(Nc1cccc(Cl)c1)c1ccncc12 [silmitasertib]
Outline: as §1

[4] = compound: O=C1NC(=O)C(c2cnc3ccccn23)=C1c1cn2c3c(cc(F)cc13)CN(C(=O)N1CCCCC1)CC2
Outline: as §1

[5] = compound: c1cc(OCCN2CCCCC2)cc(-c2n[nH]c3ccc(-c4nnc[nH]4)cc23)c1
Outline: as §1

[6] = compound: NC1(c2ccc(-c3nc4ccn5c(=O)[nH]nc5c4cc3-c3ccccc3)cc2)CCC1
Outline: as §1

UniProt Q9UKU0, sequence (Q9UKU0 whole entry, looked up): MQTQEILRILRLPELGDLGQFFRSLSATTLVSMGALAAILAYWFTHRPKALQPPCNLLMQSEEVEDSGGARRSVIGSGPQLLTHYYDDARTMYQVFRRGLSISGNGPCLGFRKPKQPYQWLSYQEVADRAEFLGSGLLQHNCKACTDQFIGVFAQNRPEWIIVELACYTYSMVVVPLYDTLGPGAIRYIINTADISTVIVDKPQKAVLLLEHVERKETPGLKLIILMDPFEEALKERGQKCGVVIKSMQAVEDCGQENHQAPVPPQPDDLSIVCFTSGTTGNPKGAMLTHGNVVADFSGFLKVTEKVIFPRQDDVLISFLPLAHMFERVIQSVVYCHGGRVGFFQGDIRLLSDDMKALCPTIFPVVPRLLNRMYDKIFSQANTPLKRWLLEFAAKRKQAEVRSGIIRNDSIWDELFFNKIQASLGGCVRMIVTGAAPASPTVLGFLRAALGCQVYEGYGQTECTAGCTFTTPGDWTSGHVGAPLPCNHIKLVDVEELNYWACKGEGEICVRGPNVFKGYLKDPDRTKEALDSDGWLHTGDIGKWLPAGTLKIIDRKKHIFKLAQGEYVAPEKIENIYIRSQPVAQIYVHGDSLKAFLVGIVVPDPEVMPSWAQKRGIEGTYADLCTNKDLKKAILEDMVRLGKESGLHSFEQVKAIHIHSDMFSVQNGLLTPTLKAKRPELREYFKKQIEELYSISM
UniProt P42331, sequence (P42331 whole entry, looked up): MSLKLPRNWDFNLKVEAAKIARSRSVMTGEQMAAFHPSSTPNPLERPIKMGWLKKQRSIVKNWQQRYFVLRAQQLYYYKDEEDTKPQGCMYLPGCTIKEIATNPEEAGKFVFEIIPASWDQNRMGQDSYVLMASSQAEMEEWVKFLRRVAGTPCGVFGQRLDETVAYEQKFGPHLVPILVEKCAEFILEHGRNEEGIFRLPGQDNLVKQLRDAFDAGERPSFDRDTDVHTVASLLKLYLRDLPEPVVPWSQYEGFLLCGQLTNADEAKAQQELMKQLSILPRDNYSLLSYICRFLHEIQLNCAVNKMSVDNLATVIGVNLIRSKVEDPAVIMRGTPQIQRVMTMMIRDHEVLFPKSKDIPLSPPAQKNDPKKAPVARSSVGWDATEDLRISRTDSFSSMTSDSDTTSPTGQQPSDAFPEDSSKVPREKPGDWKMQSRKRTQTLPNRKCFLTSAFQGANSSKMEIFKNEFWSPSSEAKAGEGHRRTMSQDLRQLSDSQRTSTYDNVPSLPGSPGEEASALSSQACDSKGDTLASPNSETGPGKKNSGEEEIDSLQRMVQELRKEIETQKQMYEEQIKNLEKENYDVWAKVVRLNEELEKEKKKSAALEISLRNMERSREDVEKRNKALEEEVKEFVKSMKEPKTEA
UniProt Q8N5I2, sequence (Q8N5I2 whole entry, looked up): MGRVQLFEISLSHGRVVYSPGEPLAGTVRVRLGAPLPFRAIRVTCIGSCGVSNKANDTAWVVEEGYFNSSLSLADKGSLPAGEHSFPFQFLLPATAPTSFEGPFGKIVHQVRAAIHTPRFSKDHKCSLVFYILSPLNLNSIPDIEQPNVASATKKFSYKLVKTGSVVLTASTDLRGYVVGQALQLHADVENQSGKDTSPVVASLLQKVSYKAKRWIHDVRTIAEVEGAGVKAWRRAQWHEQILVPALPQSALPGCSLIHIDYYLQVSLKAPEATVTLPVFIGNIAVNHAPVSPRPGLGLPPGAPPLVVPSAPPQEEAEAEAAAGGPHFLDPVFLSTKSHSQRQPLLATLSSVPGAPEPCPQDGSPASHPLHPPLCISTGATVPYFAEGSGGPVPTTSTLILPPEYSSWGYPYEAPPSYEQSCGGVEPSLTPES
UniProt P54922, sequence (P54922 whole entry, looked up): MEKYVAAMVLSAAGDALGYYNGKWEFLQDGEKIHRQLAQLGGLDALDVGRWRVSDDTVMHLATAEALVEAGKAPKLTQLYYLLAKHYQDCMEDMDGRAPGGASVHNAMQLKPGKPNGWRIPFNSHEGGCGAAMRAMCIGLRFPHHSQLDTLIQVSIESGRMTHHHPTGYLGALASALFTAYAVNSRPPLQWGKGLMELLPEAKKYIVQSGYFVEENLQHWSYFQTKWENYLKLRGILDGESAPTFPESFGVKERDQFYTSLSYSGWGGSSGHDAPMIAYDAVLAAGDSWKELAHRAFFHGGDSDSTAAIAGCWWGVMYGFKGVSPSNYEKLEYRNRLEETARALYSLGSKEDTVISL
UniProt P53367, sequence (P53367 whole entry, looked up): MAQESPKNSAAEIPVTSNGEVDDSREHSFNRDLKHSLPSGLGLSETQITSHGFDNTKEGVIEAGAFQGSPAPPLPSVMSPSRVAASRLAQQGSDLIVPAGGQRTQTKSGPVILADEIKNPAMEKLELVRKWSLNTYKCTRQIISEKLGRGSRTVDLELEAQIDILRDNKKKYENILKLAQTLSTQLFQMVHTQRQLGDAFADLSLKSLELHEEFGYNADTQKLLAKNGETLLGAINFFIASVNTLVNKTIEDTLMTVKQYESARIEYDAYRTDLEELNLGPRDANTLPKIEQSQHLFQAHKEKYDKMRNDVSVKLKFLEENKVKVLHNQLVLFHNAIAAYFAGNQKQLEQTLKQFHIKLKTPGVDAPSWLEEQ
UniProt Q9BX63, sequence (Q9BX63 whole entry, looked up): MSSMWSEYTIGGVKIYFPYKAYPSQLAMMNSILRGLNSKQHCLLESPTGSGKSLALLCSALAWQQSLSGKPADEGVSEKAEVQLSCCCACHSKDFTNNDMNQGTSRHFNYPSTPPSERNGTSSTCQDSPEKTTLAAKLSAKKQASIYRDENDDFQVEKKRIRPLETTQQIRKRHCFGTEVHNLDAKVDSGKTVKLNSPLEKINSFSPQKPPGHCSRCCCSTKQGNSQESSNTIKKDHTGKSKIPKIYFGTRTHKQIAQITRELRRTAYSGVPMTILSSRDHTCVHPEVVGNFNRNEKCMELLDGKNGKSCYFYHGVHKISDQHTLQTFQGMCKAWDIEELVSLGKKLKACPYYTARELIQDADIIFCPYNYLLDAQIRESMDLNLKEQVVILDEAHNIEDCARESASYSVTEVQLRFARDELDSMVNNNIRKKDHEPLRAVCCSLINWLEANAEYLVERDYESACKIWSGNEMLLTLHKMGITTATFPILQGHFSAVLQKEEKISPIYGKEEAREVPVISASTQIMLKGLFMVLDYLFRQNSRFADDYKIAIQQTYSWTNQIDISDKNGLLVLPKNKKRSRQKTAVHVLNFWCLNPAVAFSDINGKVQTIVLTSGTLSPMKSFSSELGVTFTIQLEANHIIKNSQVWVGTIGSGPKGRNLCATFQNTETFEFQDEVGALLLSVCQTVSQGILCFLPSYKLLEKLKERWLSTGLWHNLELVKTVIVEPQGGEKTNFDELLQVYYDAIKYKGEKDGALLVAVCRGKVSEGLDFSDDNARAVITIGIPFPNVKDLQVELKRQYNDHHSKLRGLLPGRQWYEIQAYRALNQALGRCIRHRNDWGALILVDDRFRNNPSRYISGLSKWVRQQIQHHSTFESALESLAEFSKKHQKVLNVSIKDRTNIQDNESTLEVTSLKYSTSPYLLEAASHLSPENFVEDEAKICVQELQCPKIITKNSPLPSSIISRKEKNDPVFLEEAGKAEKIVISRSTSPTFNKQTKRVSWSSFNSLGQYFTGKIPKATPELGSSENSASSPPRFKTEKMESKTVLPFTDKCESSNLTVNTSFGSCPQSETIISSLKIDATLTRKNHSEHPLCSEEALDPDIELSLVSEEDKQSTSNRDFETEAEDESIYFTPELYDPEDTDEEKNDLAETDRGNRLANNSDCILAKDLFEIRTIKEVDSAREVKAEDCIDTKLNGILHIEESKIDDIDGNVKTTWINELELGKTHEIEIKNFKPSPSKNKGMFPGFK
UniProt Q13444, sequence (Q13444 whole entry, looked up): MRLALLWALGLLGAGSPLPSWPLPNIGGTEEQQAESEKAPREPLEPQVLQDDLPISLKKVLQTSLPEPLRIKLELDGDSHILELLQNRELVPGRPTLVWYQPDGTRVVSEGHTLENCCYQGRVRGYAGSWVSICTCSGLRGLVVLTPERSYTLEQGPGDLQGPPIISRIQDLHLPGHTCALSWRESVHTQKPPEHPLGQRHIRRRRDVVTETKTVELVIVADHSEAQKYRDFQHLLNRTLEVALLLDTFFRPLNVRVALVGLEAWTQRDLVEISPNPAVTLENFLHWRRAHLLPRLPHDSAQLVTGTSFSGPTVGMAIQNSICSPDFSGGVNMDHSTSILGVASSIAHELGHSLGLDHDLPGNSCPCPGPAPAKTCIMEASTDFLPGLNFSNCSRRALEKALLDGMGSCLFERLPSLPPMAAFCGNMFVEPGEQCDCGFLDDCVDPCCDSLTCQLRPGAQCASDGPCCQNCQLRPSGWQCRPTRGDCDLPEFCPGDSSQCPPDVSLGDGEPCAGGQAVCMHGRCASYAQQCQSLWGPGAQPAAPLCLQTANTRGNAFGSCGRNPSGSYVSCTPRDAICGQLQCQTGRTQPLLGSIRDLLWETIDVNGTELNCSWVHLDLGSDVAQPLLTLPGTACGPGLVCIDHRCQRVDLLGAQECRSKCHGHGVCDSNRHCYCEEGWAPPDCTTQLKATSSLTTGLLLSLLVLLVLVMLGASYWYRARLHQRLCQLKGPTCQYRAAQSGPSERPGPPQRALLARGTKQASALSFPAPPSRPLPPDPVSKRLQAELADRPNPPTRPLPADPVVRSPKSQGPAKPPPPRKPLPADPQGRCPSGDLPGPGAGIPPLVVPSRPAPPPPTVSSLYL
UniProt P40617, sequence (P40617 whole entry, looked up): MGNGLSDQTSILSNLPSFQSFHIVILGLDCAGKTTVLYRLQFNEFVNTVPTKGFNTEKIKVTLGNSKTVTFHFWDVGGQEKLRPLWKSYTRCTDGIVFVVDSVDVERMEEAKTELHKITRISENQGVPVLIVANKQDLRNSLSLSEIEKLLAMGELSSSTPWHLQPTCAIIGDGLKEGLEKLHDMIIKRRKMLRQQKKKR
UniProt P55008, sequence (P55008 whole entry, looked up): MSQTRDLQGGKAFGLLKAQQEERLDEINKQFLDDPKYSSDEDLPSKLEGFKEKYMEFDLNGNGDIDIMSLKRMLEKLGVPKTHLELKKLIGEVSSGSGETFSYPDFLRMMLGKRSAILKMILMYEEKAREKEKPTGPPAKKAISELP

Target	log2 fold change [1]	log2 fold change [2]	log2 fold change [3]	log2 fold change (entinostat)	log2 fold change (vorinostat)	log2 fold change (citarinostat)	log2 fold change (silmitasertib)	log2 fold change [4]	log2 fold change [5]	log2 fold change [6]
BRAF (UniProt P15056)	-0.102	-0.079	-0.046	0.009	0.012	-0.002	0.024	-0.007	-0.067	–
AASDH (UniProt Q4L235)	-0.044	–	-0.166	0.007	0.051	–	0.036	-0.064	–	-0.12
AGAP3 isoform 4 (UniProt Q96P47)	0.034	-0.128	–	0.021	–	-0.063	-0.019	0.127	-0.18	-0.001
ARL4A (UniProt P40617)	–	-0.276	–	–	–	–	0.068	–	–	-0.117
AZI2 (UniProt Q9H6S1)	-0.094	–	-0.152	0.041	–	-0.014	–	–	-0.028	–
ABCA4 (UniProt P78363)	0.007	-0.092	–	0.002	0.124	0.013	-0.082	-0.041	0.157	0.061
ABHD11 (UniProt Q8NFV4)	–	-0.089	0.016	–	-0.042	0.058	-0.021	-0.159	-0.009	-0.139
ANGEL1 (UniProt Q9UNK9)	–	–	-0.004	–	–	–	–	–	–	–
AUH (UniProt Q13825)	–	0.011	0.103	–	0.018	-0.103	-0.061	–	0.003	-0.023
ADAM15 (UniProt Q13444)	-0.023	0.034	-0.024	0.085	0.092	–	–	0.031	–	–
ATXN7L3 isoform 2 (UniProt Q14CW9)	0.182	0.033	–	-0.346	–	-0.087	-0.373	–	0.051	0.207
ARRDC1 (UniProt Q8N5I2)	0.013	–	0.057	0.075	-0.086	0.056	0.075	-0.008	-0.001	-0.06
ARHGAP25 isoform 4 (UniProt P42331)	–	0.068	-0.127	–	-0.099	0.105	0.213	0.021	-0.049	-0.181
ABCA3 (UniProt Q99758)	0.021	-0.001	-0.196	-0.064	0.02	0.021	–	0.134	0	–
ALG14 (UniProt Q96F25)	–	0.018	-0.081	–	0.29	0.028	0.076	0.061	-0.123	-0.118
ARMC8 isoform 6 (UniProt Q8IUR7)	–	-0.023	0.025	–	–	–	–	–	–	–

Target	log2 fold change [1]	log2 fold change [2]	log2 fold change [3]	log2 fold change (entinostat)	log2 fold change (vorinostat)	log2 fold change (citarinostat)	log2 fold change (silmitasertib)	log2 fold change [4]	log2 fold change [5]	log2 fold change [6]
ACTR3B (UniProt Q9P1U1)	–	–	-0.217	–	-0.067	–	–	–	–	–
BAIAP2 isoform 4 (UniProt Q9UQB8)	0.019	–	–	-0.095	–	–	–	–	–	–
ADD2 isoform 9 (UniProt P35612)	0	–	–	-0.052	–	–	-0.225	–	–	-1.2 (active)
BRIP1 (UniProt Q9BX63)	0.139	-0.139	-0.099	0.001	-0.025	0.054	–	-0.07	0.077	–
ATXN3 isoform 1 (UniProt P54252)	–	-0.256	-0.019	–	-0.003	-0.01	0.093	–	-0.015	-0.137
AIF1 (UniProt P55008)	0.04	0.004	0.021	-0.105	–	–	–	0.068	–	–
AKNA (UniProt Q7Z591)	-0.069	–	–	1.72 (active)	–	–	–	–	–	–
ACSL6 isoform 1 (UniProt Q9UKU0)	0.061	–	-0.174	-0.056	0.048	–	-0.077	-0.421	–	-0.152
ALDH2 isoform 2 (UniProt P05091)	-0.345	-0.389	-0.351	-0.14	0.083	-0.055	–	0.051	-0.36	–
ARFIP1 isoform 2 (UniProt P53367)	0.11	–	–	0.012	0.331	–	-0.08	-0.062	–	-0.147
ADD1 isoform 4 (UniProt P35611)	–	–	–	–	0.05	–	–	0.027	–	–
BRAF, A0A2R8Y8E0	–	0.214	–	–	–	–	-0.064	–	–	-0.31
BAP18 isoform 3 (UniProt Q8IXM2)	–	–	–	–	0.192	–	-0.119	–	–	-0.042
AUNIP isoform 2 (UniProt Q9H7T9)	-0.194	-0.037	0.073	0.003	–	–	–	–	–	–
BRMS1 (UniProt Q9HCU9)	–	0.15	–	–	-0.053	-0.097	-0.042	-0.033	-0.178	0.121
ADPRH (UniProt P54922)	0.015	–	-0.623 (active)	-0.034	-0.039	–	0.086	-0.104	–	-0.178
